Results from PubChem BioAssay (NCATS).
Records with an inconclusive call do not appear. Active and inactive are the calls of the source. The call rests on the fitted dose curve; in most records, active means well fitted inhibition curve with a large enough effect; inconclusive means small, poorly fitted or top-dose-only effect, or effect the other way; inactive means flat fitted curve, though single readings scatter.

target: ATP-dependent 6-phosphofructokinase (Trypanosoma brucei brucei) (UniProt O15648); assay: qHTS Assay to Find Inhibitors of T. brucei phosphofructokinase: hit validation (AID 492961);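 further: luminescence reports ADP formed as PFK phosphorylates fructose-6-phosphate with ATP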; conditions: T. brucei PFK, ADP-Glo luminescence; series mostly up to 51.4 µM; activity change, negative = inhibition: at the top concentration
Sequence (O15648 whole entry, looked up): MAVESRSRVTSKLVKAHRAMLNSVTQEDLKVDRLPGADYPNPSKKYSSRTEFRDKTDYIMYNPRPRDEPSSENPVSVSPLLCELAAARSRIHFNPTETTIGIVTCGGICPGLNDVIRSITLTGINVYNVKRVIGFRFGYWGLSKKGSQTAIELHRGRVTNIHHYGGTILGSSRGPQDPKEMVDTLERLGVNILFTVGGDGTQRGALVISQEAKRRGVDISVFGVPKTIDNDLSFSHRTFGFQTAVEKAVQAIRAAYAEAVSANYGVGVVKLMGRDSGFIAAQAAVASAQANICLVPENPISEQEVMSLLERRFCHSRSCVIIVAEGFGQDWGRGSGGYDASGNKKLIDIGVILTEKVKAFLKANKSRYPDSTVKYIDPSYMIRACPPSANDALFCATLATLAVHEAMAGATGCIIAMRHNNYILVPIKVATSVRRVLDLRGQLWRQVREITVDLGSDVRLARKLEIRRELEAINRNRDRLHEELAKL
In short: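 Measures ADP output of PFK (1.25 nM) at 0.1 mM ATP, 0.5 mM F6P, pH 8.0 TEA buffer with 5 mM MgCl2. No-enzyme wells define full inhibition; uninhibited enzyme wells define zero.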
On the % scale 0 is the no-effect control and ±100 the full control effect.

| Compound | activity change, negative = inhibition |
| --- | --- |
| CO[C@H](C(=O)[C@@H](O)[C@@H](C)O)C1Cc2cc3cc(O[C@H]4C[C@@H](O[C@H]5C[C@@H](O)[C@H](O)[C@@H](C)O5)[C@@H](O)[C@@H](C)O4)c(C)c(O)c3c(O)c2C(=O)[C@H]1O[C@H]1C[C@@H](O[C@H]2C[C@@H](O[C@H]3C[C@](C)(O)[C@H](O)[C@@H](C)O3)[C@H](O)[C@@H](C)O2)[C@H](O)[C@@H](C)O1 (some centres not stated) | -13.1% (inactive) |
| CCN(CC)Cc1cc(Nc2ccnc3cc(Cl)ccc23)ccc1O | -15.7% [at 24.3 µM] (inactive) |
| Cc1cc(C(=O)NNCc2ccccc2)no1 | 3.76% [at 24.3 µM] (inactive) |
| C=C1C(=CC=C2CCC[C@@]3(C)[C@@H]2CC[C@H]3[C@H](C)CCCC(C)C)C[C@@H](O)C[C@@H]1O | 0% (inactive) |
| CCCCCCCC/C=C\CCCCCCCC(=O)O | -0.106% (inactive) |
| CC[N+](C)(C)Cc1ccccc1Br | 5.49% [at 24.3 µM] (inactive) |
| CCCC(=O)O[C@]1(C(=O)CCl)[C@H](C)C[C@@H]2[C@H]3CCC4=CC(=O)C=C[C@]4(C)[C@@]3(F)C(=O)C[C@@]21C | 0% (inactive) |
| COC(F)(F)C(Cl)Cl | -7.74% (inactive) |
| CC(C(=O)O)c1ccc(N2Cc3ccccc3C2=O)cc1 (configuration not stated) | -9.48% (inactive) |
| CCCCC/C=C\C/C=C\CCCCCCCC(=O)O | 2.73% (inactive) |
| C[C@]12O[C@H](C[C@]1(O)CO)n1c3ccccc3c3c4c(c5c6ccccc6n2c5c31)CNC4=O | 2.31% (inactive) |
| CCC(=O)NCCC1CCc2ccc3c(c21)CCO3 (configuration not stated) | -4.76% (inactive) |
| CCCCC(=O)O[C@]1(C(=O)CO)[C@H](C)C[C@H]2[C@@H]3CCC4=CC(=O)C=C[C@]4(C)[C@@]3(F)[C@@H](O)C[C@@]21C | -8.39% (inactive) |
| O=C(O)c1cc(O)c2c(c1)[O][Bi][O]2 | -15% (inactive) |
| Cc1ccccc1OCC(O)CNCCOc1ccc(C(N)=O)cc1 (configuration not stated) | -9.31% (inactive) |
| C#C[C@]1(O)CC[C@H]2[C@@H]3CCC4=CCCC[C@@H]4[C@H]3C(=C)C[C@@]21CC | 0% (inactive) |

| Compound | activity change, negative = inhibition |
| --- | --- |
| O=S(=O)(O)O | 4.38% (inactive) |
| C=CCSSSCC=C | 9.54% (inactive) |
| CC(O)CO (configuration not stated) | 0.269% (inactive) |
| Nc1c(N=Nc2ccc(-c3ccc(N=Nc4cc(S(=O)(=O)O)c5ccccc5c4N)cc3)cc2)cc(S(=O)(=O)O)c2ccccc12 | -4.91% (inactive) |
| CC(=O)Oc1c(C)cc(OCC(O)CNC(C)C)c(C)c1C (configuration not stated) | -7.91% (inactive) |
| O=C(Nc1cccc(C(F)(F)F)c1)c1cc(Br)cc(Br)c1O | -8.56% (inactive) |
| COC(=O)[C@H]1[C@H]2C[C@@H]3c4[nH]c5ccccc5c4CCN3C[C@H]2C[C@@H](OC(=O)c2cc(OC)c(OC)c(OC)c2)[C@@H]1OC | 8.09% (inactive) |
| C#CCOc1ccc2c(C)cc(=O)oc2c1 | 8.19% (inactive) |
| CCOC(=O)C1=C(C)NC(C)=C(C(=O)OCC)C1c1ccccc1C=CC(=O)OC(C)(C)C | 2.13% (inactive) |
| COC(C(=O)C(O)C(C)O)C1Cc2cc3cc(OC4CC(OC5CC(O)C(O)C(C)O5)C(O)C(C)O4)c(C)c(O)c3c(O)c2C(=O)C1OC1CC(OC2CC(OC3CC(C)(O)C(O)C(C)O3)C(O)C(C)O2)C(O)C(C)O1 (configuration not stated) | -1.05% (inactive) |
| CN1Cc2c(N)cccc2C(c2ccccc2)C1 (configuration not stated) | -6.45% (inactive) |
| C[C@H]1C[C@H]2[C@@H]3CCC4=CC(=O)C=C[C@]4(C)[C@@]3(F)[C@@H](O)C[C@]2(C)[C@@]1(O)C(=O)CO | -0.413% (inactive) |
| O=C(O)CN(CCN(CC(=O)O)CC(=O)O)CC(=O)O | 0.159% (inactive) |
| O=C1CSC2(CCN(CCCN3c4ccccc4Sc4ccc(Cl)cc43)CC2)N1 | -0.387% (inactive) |
| COCC(=O)Nc1cc(Sc2ccccc2)ccc1N=C(NC(=O)OC)NC(=O)OC | 4.04% (inactive) |
| O=C(O)CCC(=O)C(=O)O | -23.3% (inactive) |
